The target in assay [1] is Albumin (Bos taurus) (UniProt P02769). As to the kind of experiment: bovine serum albumin binders on microarray, profiling panel, artefact control for SMM control protein annotation, biochemical, small-molecule microarray, Alexa647 label, 635/667 nm fluorescence (AID 1118).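 Further: score merges 667 nm emission intensity and signal-to-noise per printed compound spot.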 Conditions: BSA-A647 binding, fluorescence 635 nm, higher = more signal.
Assay [2] is described as follows: small-molecule microarray binders of probe aXIP, primary screen, biochemical, NeuroSMM set, 635/667 nm fluorescence (AID 1119).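 Further: probe is the protein aXip251-270 applied at 1 µg/mL to compound-printed slides; binding of probe to printed compounds measured as 667 nm fluorescence plus signal to noise.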 As to conditions: higher = more signal, called active from +8 up or from −8 down.
A short description of assay [3]: small-molecule binders of probe aNOTCH3, primary screen, biochemical, small-molecule microarray, 635/667 nm fluorescence (AID 1120).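 Further: probe is a biotin-tagged antibody raised against NOTCH3 rather than NOTCH3 protein; score merges spot fluorescence near 667 nm with spot signal to noise.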 As to conditions: higher = more signal.
Assay [4] in a line: small-molecule binders of probe aNOTCH2, primary screen, biochemical, small-molecule microarray, 635/667 nm fluorescence (AID 1121).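 Further: score merges feature fluorescence read at 667 nm with its signal to noise.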 Conditions: higher = more signal.
In assay [5] the target is Carbonic anhydrase 2 (Homo sapiens) (UniProt P00918). Description: CAII small-molecule binders, profiling panel, biochemical, small-molecule microarray, Alexa647-labelled CAII (AID 1122). As to conditions: CAII-A647 binding fluorescence, higher = more signal.
Assay [6] can be described thus: COS7 lysate on small-molecule microarray, probe aHis, 635 nm (AID 1123).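 Further: z-score combines 667nm fluorescence intensity with signal-to-noise per printed compound spot.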 Conditions: COS7 cell lysate, fluorescence, higher = more signal.
The nature of assay [7]: compound binding in COS7 lysate, probe aLAP1, primary screen, cell lysate, small-molecule microarray (AID 1124).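 Further: lysate comes from COS7 cells expressing LAP1 and is applied at 0.3 µg/mL; score merges spot fluorescence near 667 nm with signal-to-noise over triplicate slides.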 Conditions: probe aLAP1, fluorescence, higher = more signal.
Assay [8] relates to Sam68 (KHDRBS1). As to the kind of experiment: Sam68 small-molecule binders, primary screen, biochemical, small-molecule microarray, 635 nm fluorescence (AID 1125).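 Further: score merges 667 nm channel intensity with signal to noise over triplicate slides.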 As to conditions: small-molecule microarray binding, higher = more signal.
In assay [9] the test system is Chordin-like protein 2 (CHRDL2). Description: CHRDL2 small-molecule binders, primary screen, biochemical, small-molecule microarray, 635 nm fluorescence (AID 1126).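 Further: printed compound slides probed with Chrdl2 protein at 4 µg/mL for 1 h at 4 C; score merges 667 nm emission intensity with signal to noise over three replicate slides.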 As to conditions: small-molecule microarray binding, fluorescence 635 nm; higher = more signal.
For assay [10], the target named is Concanavalin-A (Canavalia ensiformis) (UniProt P02866). Description: ConA small-molecule binders, primary screen, artefact control for SMM control protein annotation, biochemical, small-molecule microarray, Alexa647 label, 635 nm (AID 1127).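 Further: z combines 667 nm emission intensity with signal-to-noise across three replicate slides.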 As to conditions: ConA-A647 binding fluorescence, higher = more signal.
A short description of assay [11]: anti-His antibody binders, primary screen, artefact control for SMM control protein annotation, biochemical, small-molecule microarray, 635 nm fluorescence (AID 1128).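 Further: score merges feature fluorescence with signal-to-noise for each printed compound spot.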 As to conditions: anti-His Alexa647 antibody binding, higher = more signal.
For assay [12], the system named is Human papillomavirus type 1a E7 protein (residues 1-88). Description: HPV1a E7 small-molecule binders, primary screen, biochemical, small-molecule microarray, residues 1-88, 635 nm (AID 1129). As to conditions: small-molecule microarray binding, fluorescence 635 nm; higher = more signal.
For assay [13], the target named is Focal adhesion kinase 1 (Homo sapiens) (UniProt Q05397). Description: small-molecule microarray binders of FAK, primary screen, biochemical, 635/667 nm fluorescence, BSA, DTT (AID 1130).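 Further: composite of spot emission at 667 nm and signal to noise over triplicate slides.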 Conditions: PTK2 binding, 635 nm fluorescence, higher = more signal.
Assay [14] concerns Fibrinogen (Alexa647-labelled). As to the kind of experiment: fibrinogen binders on compound microarrays, profiling panel, artefact control for SMM control-protein annotation, biochemical, small-molecule microarray, 635/667 nm fluorescence (AID 1131).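 Further: z-score merges 667 nm fluorescence with per-spot signal-to-noise over triplicate slides.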 Conditions: fibrinogen-A647 binding fluorescence, higher = more signal.
Assay [15] has as its target Follistatin (Homo sapiens) (UniProt P19883). As to the kind of experiment: follistatin binders on small-molecule microarrays, primary screen, biochemical, small-molecule microarray, 635/667 nm fluorescence (AID 1132). As to conditions: FST binding, 635 nm fluorescence, higher = more signal.
Assay [16] has as its target Fibroblast growth factor 2 (Homo sapiens) (UniProt P09038). As to the kind of experiment: FGF2 binders on small-molecule microarrays, primary screen, biochemical, small-molecule microarray, 635/667 nm fluorescence (AID 1133). As to conditions: small-molecule microarray binding, FGF2, fluorescence 635/667; higher = more signal.
The nature of assay [17]: mitochondrial membrane potential change in A549 cells, profiling panel, cell-based, JC-1 fluorescence, basal, 24 h, 100 nL (AID 1138).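 Further: A549 lung adenocarcinoma cells under basal conditions with no added stimulus; test concentration not given here.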 As to conditions: higher = more signal.
Assay [18] concerns Lefty1. As to the kind of experiment: Lefty1 binders on small-molecule microarrays, primary screen, biochemical, small-molecule microarray, 635/667 nm fluorescence (AID 1139). Conditions: small-molecule microarray binding, fluorescence 635/667; higher = more signal.
The test system of assay [19] is wheat germ agglutinin (Triticum aestivum), Alexa647-labelled. As to the kind of experiment: wheat germ agglutinin binders on compound microarrays, profiling panel, artefact control for SMM control-protein annotation, biochemical, small-molecule microarray, 635/667 nm fluorescence (AID 1140).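 Further: score merges 667 nm feature emission with signal to noise over triplicate slides.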 As to conditions: WGA-A647 binding, 635 nm fluorescence, higher = more signal.

Assay [20] has as its target Luciferin 4-monooxygenase (Photinus pyralis) (UniProt P08659). As to the kind of experiment: firefly luciferase enzyme inhibitors, primary screen, biochemical, luminescence, purified enzyme, 2006 set (AID 1141).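 Further: cell-free assay with purified firefly luciferase at 100 ng per well in PBS; test concentration not given here.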 Conditions: SteadyGlo luminescence, 30 min, higher = more signal, called active from +8 up or from −8 down.

The text below walks through data of PubChem BioAssay.

Active and inactive are the calls of the source.

Sequence of Follistatin (Homo sapiens) (P19883 whole entry, looked up): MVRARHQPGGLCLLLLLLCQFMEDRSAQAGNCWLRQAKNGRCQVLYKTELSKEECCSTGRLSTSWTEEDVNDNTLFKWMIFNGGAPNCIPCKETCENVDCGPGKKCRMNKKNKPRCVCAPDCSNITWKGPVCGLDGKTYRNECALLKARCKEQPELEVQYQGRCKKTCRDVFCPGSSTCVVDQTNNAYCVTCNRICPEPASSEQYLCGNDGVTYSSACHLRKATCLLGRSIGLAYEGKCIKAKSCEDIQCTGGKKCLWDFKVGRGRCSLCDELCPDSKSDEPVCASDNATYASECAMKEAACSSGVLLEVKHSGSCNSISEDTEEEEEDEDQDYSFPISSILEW
Sequence of Albumin (Bos taurus) (P02769 whole entry, looked up): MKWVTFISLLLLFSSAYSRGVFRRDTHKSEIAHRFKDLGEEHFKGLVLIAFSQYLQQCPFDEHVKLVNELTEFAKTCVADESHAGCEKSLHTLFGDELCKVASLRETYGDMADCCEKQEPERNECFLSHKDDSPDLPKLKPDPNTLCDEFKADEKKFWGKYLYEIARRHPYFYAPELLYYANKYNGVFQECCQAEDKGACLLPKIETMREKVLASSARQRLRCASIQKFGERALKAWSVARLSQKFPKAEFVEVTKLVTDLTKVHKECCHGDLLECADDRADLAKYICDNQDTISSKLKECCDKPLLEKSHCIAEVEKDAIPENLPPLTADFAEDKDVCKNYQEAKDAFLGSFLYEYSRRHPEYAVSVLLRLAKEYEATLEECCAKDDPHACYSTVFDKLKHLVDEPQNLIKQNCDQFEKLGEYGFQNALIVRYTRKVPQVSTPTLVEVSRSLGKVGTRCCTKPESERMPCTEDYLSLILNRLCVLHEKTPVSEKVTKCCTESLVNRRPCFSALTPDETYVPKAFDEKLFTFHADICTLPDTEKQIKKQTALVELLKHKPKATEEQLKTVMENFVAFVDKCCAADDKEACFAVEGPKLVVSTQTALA
Sequence of Concanavalin-A (Canavalia ensiformis) (P02866 whole entry, looked up): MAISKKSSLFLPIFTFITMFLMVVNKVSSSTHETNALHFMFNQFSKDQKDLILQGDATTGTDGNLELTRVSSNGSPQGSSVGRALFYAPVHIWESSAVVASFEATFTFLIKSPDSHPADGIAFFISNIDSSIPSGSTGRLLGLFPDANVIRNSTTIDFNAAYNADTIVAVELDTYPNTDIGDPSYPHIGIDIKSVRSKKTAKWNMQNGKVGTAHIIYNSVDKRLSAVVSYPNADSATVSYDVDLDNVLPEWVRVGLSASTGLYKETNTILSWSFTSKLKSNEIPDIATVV
Sequence of Focal adhesion kinase 1 (Homo sapiens) (Q05397 whole entry, looked up): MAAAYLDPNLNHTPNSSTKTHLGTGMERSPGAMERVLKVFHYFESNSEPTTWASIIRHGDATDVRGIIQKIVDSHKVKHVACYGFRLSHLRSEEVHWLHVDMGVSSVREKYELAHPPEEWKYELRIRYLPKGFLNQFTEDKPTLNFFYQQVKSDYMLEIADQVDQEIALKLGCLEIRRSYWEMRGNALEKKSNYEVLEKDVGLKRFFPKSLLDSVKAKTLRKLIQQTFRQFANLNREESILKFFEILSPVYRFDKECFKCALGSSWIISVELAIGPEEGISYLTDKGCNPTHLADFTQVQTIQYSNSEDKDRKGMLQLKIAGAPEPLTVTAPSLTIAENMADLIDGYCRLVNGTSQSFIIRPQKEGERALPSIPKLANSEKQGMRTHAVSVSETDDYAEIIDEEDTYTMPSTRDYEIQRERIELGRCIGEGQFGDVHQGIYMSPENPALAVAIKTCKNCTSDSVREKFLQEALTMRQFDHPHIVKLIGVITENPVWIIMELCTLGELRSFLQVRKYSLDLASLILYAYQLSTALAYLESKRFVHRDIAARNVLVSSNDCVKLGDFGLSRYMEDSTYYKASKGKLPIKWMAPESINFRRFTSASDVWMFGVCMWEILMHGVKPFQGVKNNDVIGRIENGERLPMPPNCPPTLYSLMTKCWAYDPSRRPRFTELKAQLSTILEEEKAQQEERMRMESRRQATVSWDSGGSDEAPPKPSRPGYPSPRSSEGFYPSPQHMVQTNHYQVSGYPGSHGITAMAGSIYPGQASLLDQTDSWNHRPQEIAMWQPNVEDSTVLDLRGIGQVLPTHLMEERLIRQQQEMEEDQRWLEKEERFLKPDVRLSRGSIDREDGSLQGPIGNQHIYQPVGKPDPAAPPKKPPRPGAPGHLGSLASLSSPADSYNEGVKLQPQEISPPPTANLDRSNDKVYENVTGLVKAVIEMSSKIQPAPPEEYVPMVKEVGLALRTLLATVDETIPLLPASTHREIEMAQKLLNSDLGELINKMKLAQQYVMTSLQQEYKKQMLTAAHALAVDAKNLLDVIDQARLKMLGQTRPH
Sequence of Fibroblast growth factor 2 (Homo sapiens) (P09038 whole entry, looked up): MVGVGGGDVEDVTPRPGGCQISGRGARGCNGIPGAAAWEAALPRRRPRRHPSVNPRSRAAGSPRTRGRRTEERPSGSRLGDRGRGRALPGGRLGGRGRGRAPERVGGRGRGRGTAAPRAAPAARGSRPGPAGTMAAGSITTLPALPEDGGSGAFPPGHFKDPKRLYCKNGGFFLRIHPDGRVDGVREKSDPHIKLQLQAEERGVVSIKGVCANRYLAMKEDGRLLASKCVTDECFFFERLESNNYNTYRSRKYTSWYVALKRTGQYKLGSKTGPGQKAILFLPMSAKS
Sequence of Luciferin 4-monooxygenase (Photinus pyralis) (P08659 whole entry, looked up): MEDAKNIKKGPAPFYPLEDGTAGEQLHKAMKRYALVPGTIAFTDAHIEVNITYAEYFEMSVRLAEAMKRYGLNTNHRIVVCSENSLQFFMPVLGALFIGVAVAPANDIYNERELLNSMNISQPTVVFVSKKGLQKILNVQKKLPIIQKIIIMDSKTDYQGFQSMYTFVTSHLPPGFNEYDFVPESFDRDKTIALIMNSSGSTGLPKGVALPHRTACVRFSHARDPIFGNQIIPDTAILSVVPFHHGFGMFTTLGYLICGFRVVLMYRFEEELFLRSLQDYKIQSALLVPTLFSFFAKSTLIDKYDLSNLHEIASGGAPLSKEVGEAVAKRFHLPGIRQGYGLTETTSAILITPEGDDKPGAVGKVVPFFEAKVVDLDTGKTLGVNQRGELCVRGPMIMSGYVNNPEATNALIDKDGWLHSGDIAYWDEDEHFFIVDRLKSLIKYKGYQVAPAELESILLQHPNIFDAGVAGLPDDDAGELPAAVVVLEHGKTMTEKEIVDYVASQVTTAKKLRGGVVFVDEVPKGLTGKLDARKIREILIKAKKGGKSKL

Regarding `O=C1C2C=CC(C(O)C#Cc3ccccc3)N(Nc3ccccc3)C2C(=O)N1c1ccccc1` (stereo not given), the composite z-score was 0.812 in [1]; -0.0077 in assay [3]; -0.0176 in [4]; 0.812 in [5]; 1.94 in assay [6]; 0.435 in assay [7]. The composite z-score in [8] was 0.432; in assay [9] it was -0.575; in assay [10], -0.414; in [11], 1.1; in [12] it was 0.356; in [13], 0.0485. For the same compound, the composite z-score in assay [14] was 0.941; in assay [15], 0.108; in [16] it was -0.0859; in assay [18] it was -0.67; in assay [19], 1.23. Besides, in assay [2], the composite Z-score is 0.634 (inactive). For the same compound, the z-score was -0.136 in assay [17] and -0.934 (inactive) in assay [20].
Consider `C=CCN1C(=O)[C@@]2(O[C@@H](CCn3cc([C@H](O)c4ccccc4)nn3)[C@H]([Si](C)(C)c3ccc(OC)cc3)[C@H]2C)c2cc(N3CCOC3=O)ccc21`, for which the composite z-score in assay [1] is 0.0865; in assay [3], -0.0932; in assay [4], -0.0666; in assay [5] it was 0.614; in assay [6], 1.02; in assay [7], 0.0741. Moreover, the composite z-score in [8] was 1.11; in assay [9], -0.0548; in [10], -0.559; in assay [11] it was 1.34; in [12], 1.16; in assay [13], 0.533. Further, the composite z-score in assay [14] was -0.285; in assay [15], 0.0302; in assay [16], 0.0085; in assay [18], -0.192; in assay [19] it was -0.605. Besides, in assay [2], the composite Z-score is 0.146 (inactive). For the same compound, the results for the z-score in [17] and in assay [20] were 0.899 and -0.731 (inactive), respectively.
As for `C=CC[C@]1(C(N)=O)N=C(c2ccc(OCCCO)cc2)O[C@H]1c1ccccc1CN=[N+]=[N-]`, the composite z-score in [1] is 1.05; in assay [3], -0.0502; in assay [4], -0.0785; in assay [5], 0.856; in assay [6], 2.69; in [7], 0.623. In addition, the composite z-score in assay [8] was 1.11; in assay [9], -0.63; in [10], 0.885; in [11], 3.2; in assay [12], 0.928; in assay [13] it was 0.409. Besides, the composite z-score in assay [14] was 1.01; in assay [15] it was 0.653; in assay [16], -0.373; in assay [18] it was -0.484; in assay [19] it was 1.43. The composite Z-score in [2] was 0.221 (inactive). For the same compound, the z-score is 0.766 in assay [17] and -1.47 (inactive) in assay [20].
For the compound `C=CCNC(=O)[C@H]1[C@@H]2C(=O)O[C@@H](c3ccccc3)[C@@H](c3ccccc3)N2[C@@H](c2ccccc2OCCO)[C@]12C(=O)N(C(=O)OCCOC)c1ccc(C#CCNC(N)=O)cc12`, the composite z-score in assay [1] was 0.676; in [3], 0.0379; in assay [4], -0.101; in assay [5] it was 0.555; in assay [6], 1.94; in assay [7], 1.3. The composite z-score in [8] was 1.29; in [9], -0.246; in assay [10] it was 1.14; in assay [11], 1.26; in assay [12] it was 1.17; in assay [13], 0.409. Moreover, the composite z-score in assay [14] was determined as 0.742; in assay [15], 0.776; in assay [16], 0.104; in [18] it was 0.629; in assay [19], 1.11. Also, the composite Z-score in assay [2] was -0.0888 (inactive). Moreover, the z-score in [17] was 0.423; in [20], -0.963 (inactive).
`COC(=O)[C@@]1(Cc2ccc(OC)cc2)[C@H]2c3cc(C(=O)N(C)C)n(Cc4ccc(C)c(F)c4F)c3C[C@H]2CN1C(=O)c1ccccc1`: the composite z-score in assay [1] is 0.856; in assay [3] it was 0.0159; in [4], -0.108; in assay [5], 0.535; in [6], 1.41; in assay [7], 0.0293. The composite z-score in assay [8] was 0.138; in [9], -1.22; in assay [10], 0.782; in [11], 0.158; in assay [12], 0.713; in [13], 0.0211. In addition, the composite z-score in [14] was 0.746; in assay [15], -0.266; in [16] it was -0.869; in assay [18], -0.826; in assay [19], 0.546. In [2], the composite Z-score is 0.0888 (inactive). For the same compound, the figures for the z-score in assay [17] and in [20] were 0.0287 and 2.24 (inactive), respectively.
Take `CCN1C(C)=C(C(=O)OC)[C@@H](c2ccccc2)N2C(=O)[C@](O)(C(=O)OC)[C@@H](c3ccccc3)C(C(=O)c3ccccc3)=C12`: the composite z-score in assay [1] is 0.325; in assay [3], 0.541; in [4] it was -0.112; in [5] it was 0.401; in assay [6], 0.915; in [7], 0.629. Besides, the composite z-score amounted to 0.723 in assay [8]; 0.309 in assay [9]; 0.352 in assay [10]; 0.0774 in assay [11]; 0.778 in assay [12]; 0.0079 in assay [13]. In addition, the composite z-score in [14] was 0.983; in [15] it was 0.411; in assay [16] it was 0.411; in assay [18] it was 0.717; in assay [19], 0.593. Besides, the composite Z-score in assay [2] is 0.111 (inactive). The z-score in assay [17] was 1.58; in assay [20], -1.2 (inactive).
